This passage reports Potency results from PubChem BioAssay (Tox21).

Where “and” joins values, the source holds several entries; their conditions need not be identical. Equal entries are not always repeated. Results filed as inconclusive are left out. A structure can be active in one record and inactive in another. Calls of active or inactive are those of the source. Unless noted, calls come from the whole dose curve; as a rule, active = well fitted curve in the direction sought with a large enough effect in the repeat runs; inconclusive = weak or mixed curves; inactive = no such curve, though single readings can be large; an effect the other way counts as inactive or inconclusive.

A short description of test [1]: qHTS assay to identify small molecule antagonists of the estrogen related receptor (ERR) signaling pathway from Tox21 library - cell viability counter screen (AID 1224834). Note: nearly all actives have a fitted effect of over 30% in size. Note: potency is the fitted concentration of half-maximal effect. In a few lines:
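ERR cells, 2,000/well; 6 h settle at 37 C/5% CO2; pin-tool compound transfer in DMSO; 17.5 h at 37 C; CellTiter-Fluor, 30 min; fluorescence intensity.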
A general note: qHTS replaces the single test concentration by a dilution series.

The target of test [2] is Luciferin 4-monooxygenase (Photinus pyralis) (UniProt P08659). The test can be described thus: qHTS assay to identify small molecule inhibitors of firefly luciferase (AID 1224835). Note: nearly all actives have a fitted effect of over 25% in size. Note: potency is the fitted concentration of half-maximal effect. The method in brief:
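Biochemical qHTS: compounds run as interplate titrations against purified firefly enzyme, with D-luciferin and ATP each at its KM concentration. Light output recorded by CCD imaging.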

Test [3] can be described thus: qHTS assay to identify small molecule agonists of the constitutive androstane receptor (CAR) signaling pathway - cell viability counter screen (AID 1224836). Note: series mostly up to about 92 µM; nearly all actives have a fitted effect of over 45% in size. The method in brief:
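HepG2-CYP2B6-hCAR, 2500 cells/well, 4 h pre-incubation; cpd 15 conc + PK11195 0.75 uM final; 23 h, 37 C/5% CO2; CellTiter-Fluor, fluorescence.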

The nature of test [4]: qHTS assay to identify small molecule antagonists of the constitutive androstane receptor (CAR) signaling pathway - cell viability counter screen (AID 1224837). Note: nearly all actives have a fitted effect of over 45% in size. Note: potency is the fitted concentration of half-maximal effect. In a few lines: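 Viability was measured with CellTiter-Fluor in a HepG2 line carrying stably transfected hCAR and a CYP2B6-2.2kb construct. Cells were exposed for 23 hr at 37 C to 15 compound concentrations with 50 nM CITCO as agonist.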

The nature of test [5]: qHTS assay to identify small molecule antagonists of the estrogen related receptor signaling pathway with the pleiotropic PPARgamma coactivator (PGC) from Tox21 10K library - cell viability counter screen (AID 1224840; active = well fitted cell-killing curve with a large enough effect in the repeat runs, not every such curve was filed as active; note: nearly all actives have a fitted effect of over 40% in size; note: potency is the fitted concentration of half-maximal effect). In a few lines:
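Multiplexed viability counter screen in the PGC/ERR cell line: cells treated with DMSO-dissolved compounds for 17.5 hours at 37 C, then viability measured as CellTiter-Fluor fluorescence.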

Test [6] in a line: qHTS assay to identify small molecule antagonists of the estrogen related receptor signaling pathway with the pleiotropic PPARgamma coactivator (PGC) from Tox21 10K library (AID 1224841; call rule not given here; note: actives are mostly falling curves and most rising ones were filed inactive; nearly all actives have a fitted effect of over 50% in size; note: potency is the fitted concentration of half-maximal effect). In a few lines:
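Steps: plate 2,000 PGC/ERR cells per well; incubate 6 h at 37 C with 5% CO2; transfer compounds from DMSO stocks by pin tool; incubate 18 h at 37 C; add One-Glo; measure luminescence 30 min later.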

A short description of test [7]: qHTS assay to identify small molecule agonists of the estrogen related receptor signaling pathway with the pleiotropic PPARgamma coactivator (PGC) from Tox21 10K library (AID 1224842). Note: nearly all actives have a fitted effect of over 15% in size. Note: potency is the fitted concentration of half-maximal effect. In a few lines:
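PGC/ERR reporter cell line, 2,000 cells per well, incubated 6 h at 37 C before 23 nL compound in DMSO was added. After 18 h at 37 C, One-Glo luminescence read following 30 min at room temperature.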

Test [8] addresses Thyrotropin receptor (Homo sapiens) (UniProt P16473). The test can be described thus: qHTS assay to identify small molecule agonists of the thyroid stimulating hormone receptor (TSHR) signaling pathway (AID 1224843; calls by dose curve; note: nearly all actives have a fitted effect of over 45% in size; note: potency is the fitted concentration of half-maximal effect). The method in brief: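 Agonist-mode screen: TSHR HEK293 cells received test chemicals for half an hour at room temperature, then HTRF cAMP detection reagents for one hour prior to fluorescence measurement. Each chemical ran as a 15-concentration series, triplicated.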

Test [9] deals with Nuclear receptor subfamily 1 group I member 3 (Homo sapiens) (UniProt Q14994). In words: qHTS assay to identify small molecule antagonists of the constitutive androstane receptor (CAR) signaling pathway (AID 1224838).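 Note: HepG2 cells stably expressing hCAR with CYP2B6 luciferase reporter stimulated by CITCO; nearly all actives have a fitted effect of over 40% in size.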 Note: potency is the fitted concentration of half-maximal effect. The method in brief:
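Antagonist mode used CITCO at a final 50 nM to activate CAR in human hepatoma HepG2 cells carrying stable hCAR and a 2.2 kb CYP2B6 promoter-luciferase construct. Compounds were tested at 15 concentrations over 24 h, with luminescence as the end point.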

The target is the same in test [10]. The test can be described thus: qHTS assay to identify small molecule agonists of the constitutive androstane receptor (CAR) signaling pathway (AID 1224839). Note: nearly all actives have a fitted effect of over 15% in size. Note: potency is the fitted concentration of half-maximal effect. The method in brief:
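HepG2-CYP2B6-hCAR cells, 2500/well, 4 h pre-incubation; compounds 15 conc.; PK11195 0.75 uM final; 24 h, 37 C/5% CO2; ONE-Glo luciferase read.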

Nuclear receptor subfamily 1 group I member 3 (Homo sapiens), sequence (Q14994 whole entry, looked up): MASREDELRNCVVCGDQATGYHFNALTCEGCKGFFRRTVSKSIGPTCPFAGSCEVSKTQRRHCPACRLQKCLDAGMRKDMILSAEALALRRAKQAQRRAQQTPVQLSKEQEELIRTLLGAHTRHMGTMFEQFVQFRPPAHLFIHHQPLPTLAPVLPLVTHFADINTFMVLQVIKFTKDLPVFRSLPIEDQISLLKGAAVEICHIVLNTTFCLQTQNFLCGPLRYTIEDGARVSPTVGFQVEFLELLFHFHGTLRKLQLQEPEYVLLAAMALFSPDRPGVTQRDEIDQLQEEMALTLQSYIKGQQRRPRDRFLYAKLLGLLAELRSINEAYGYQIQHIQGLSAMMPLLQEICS
Thyrotropin receptor (Homo sapiens), sequence (P16473 whole entry, looked up): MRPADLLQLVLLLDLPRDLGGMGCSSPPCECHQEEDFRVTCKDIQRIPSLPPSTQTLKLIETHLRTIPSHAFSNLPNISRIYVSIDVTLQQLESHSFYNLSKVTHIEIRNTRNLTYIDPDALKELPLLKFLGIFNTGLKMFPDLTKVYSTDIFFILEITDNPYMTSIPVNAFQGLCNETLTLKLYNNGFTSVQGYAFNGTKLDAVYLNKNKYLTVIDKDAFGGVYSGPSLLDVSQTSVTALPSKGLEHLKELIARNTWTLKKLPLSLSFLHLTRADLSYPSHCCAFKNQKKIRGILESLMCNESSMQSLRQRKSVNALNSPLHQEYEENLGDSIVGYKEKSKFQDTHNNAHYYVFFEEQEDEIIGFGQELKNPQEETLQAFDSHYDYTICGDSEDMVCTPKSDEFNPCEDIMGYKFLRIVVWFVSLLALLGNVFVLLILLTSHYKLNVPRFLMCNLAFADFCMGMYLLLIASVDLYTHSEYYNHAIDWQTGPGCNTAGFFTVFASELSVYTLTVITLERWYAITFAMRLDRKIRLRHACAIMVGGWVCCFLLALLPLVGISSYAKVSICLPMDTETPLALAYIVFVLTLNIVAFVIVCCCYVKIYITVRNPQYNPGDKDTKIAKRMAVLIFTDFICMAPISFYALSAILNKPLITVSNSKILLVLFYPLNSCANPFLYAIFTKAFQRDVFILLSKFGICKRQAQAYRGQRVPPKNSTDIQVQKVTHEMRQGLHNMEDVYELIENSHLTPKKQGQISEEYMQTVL
Luciferin 4-monooxygenase (Photinus pyralis), sequence (P08659 whole entry, looked up): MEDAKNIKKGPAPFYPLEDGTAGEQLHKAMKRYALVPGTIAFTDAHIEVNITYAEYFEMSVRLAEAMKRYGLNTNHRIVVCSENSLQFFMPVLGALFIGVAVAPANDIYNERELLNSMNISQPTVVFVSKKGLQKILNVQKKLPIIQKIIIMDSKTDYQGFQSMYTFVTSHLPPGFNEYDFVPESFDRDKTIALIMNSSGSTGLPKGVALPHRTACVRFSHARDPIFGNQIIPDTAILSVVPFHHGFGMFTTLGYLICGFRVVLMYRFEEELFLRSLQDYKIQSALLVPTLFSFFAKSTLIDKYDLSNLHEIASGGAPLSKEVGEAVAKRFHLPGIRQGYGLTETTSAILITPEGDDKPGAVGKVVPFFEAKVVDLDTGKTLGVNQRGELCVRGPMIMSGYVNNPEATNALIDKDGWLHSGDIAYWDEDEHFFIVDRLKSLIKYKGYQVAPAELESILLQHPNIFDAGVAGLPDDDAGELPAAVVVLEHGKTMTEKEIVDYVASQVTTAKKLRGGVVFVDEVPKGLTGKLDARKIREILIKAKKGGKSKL

`O=Cc1ccco1`: the Potency result in test [1], in test [2], in [3], in [4], in test [5] and in test [6] was “inactive” in each case. Moreover, the Potency result in test [7] and in [8] was “inactive” in each case.
Take `CCCCN(CCCC)N=O`: the Potency result in [1], in [2], in [3], in [4], in test [5] and in test [8] was “inactive” in each case.
Regarding `CCCCCCCCCCCOC(=O)c1ccccc1C(=O)OCCCCCCCCCCC`, the Potency entry in test [1], in test [2], in test [3], in test [4], in [5] and in [8] was “inactive” each time.
In the case of `CCOC(=S)S`, the Potency result in [1], in [3], in test [10], in test [6], in [7] and in test [8] was “inactive” in each case. The Potency was 32.6 µM (active) in [4]; 24.3 µM (active) and 36.6 µM (active) in test [9].
As for `CC(C)(c1cc(Cl)c(O)c(Cl)c1)c1cc(Cl)c(O)c(Cl)c1`, the Potency entry in test [1], in test [2], in test [3], in [4], in test [5] and in test [6] was “inactive” in each case. Also, the Potency entry in test [7] and in [8] was “inactive” each time.
`CCC(C)c1cc([N+](=O)[O-])cc([N+](=O)[O-])c1O` (configuration not stated): the Potency result in test [1] is “inactive and 19.3 µM (active)”; in test [5], “inactive and 17.2 µM (active)”; in [6], “inactive and 10.9 µM (active)”. The Potency result in test [2], in test [9], in test [10], in test [7] and in test [8] was “inactive” each time.
As to `c1cc(OCC2CO2)ccc1Cc1ccc(OCC2CO2)cc1` (configuration not stated), the Potency entry in [2], in [3], in test [4], in [9], in test [10] and in [5] was “inactive” in each case. In addition, in [8], the Potency entry was “inactive”.
Regarding `Cc1ccc2c(c1N)C(=O)c1ccccc1C2=O`, the Potency is 30.3 µM (active) in test [1]; 3.95 µM (active) and 5.64 µM (active) in test [2]; 4.28 µM (active) and 7.7 µM (active) in test [10]; 19.1 µM (active) and 9.69 µM (active) in [7]. In addition, the Potency result in [9], in test [5], in [6] and in test [8] was “inactive” each time.
`S=C1NCCN1`: the Potency entry in test [1], in test [3], in test [4] and in test [5] was “inactive” throughout. For the same compound, the Potency in [8] was 1.69 µM (active) and inactive.
Consider `c1ccc(NNc2ccccc2)cc1`, for which the Potency result in test [1], in test [3], in [4], in test [5], in test [6] and in [7] was “inactive” in each case. The Potency result in test [8] was “inactive”. For the same compound, the Potency in test [2] is 25.4 µM (active) and 17.8 µM (active).
On to `Oc1cc(Cl)ccc1Oc1ccc(Cl)cc1Cl`, for which the Potency in [1] is 24.9 µM (active) and 29.8 µM (active); in test [9] it was 55.8 µM (active) and inactive; in [5], 24.9 µM (active); in test [6], 33.2 µM (active). Also, the Potency entry in test [2], in test [10] and in [7] was “inactive” each time.
As to `Nc1ccc(-c2ccc(N)c(N)c2)cc1N`, the Potency is 48.4 µM (active) in [1] and 35.5 µM (active) in test [2]. In addition, the Potency entry in test [3], in test [4] and in test [8] was “inactive” throughout.
For `O=P(Oc1ccccc1)(Oc1ccccc1)Oc1ccccc1`, the Potency result in test [2], in test [3], in test [4], in test [9], in test [5] and in [7] was “inactive” throughout. The Potency in [10] is 21.6 µM (active) and 19.3 µM (active); in test [6], 13.6 µM (active); in test [8], 12.1 µM (active) and 9.69 µM (active).
For `O=C(O)C(F)(F)C(F)(F)C(F)(F)C(F)(F)C(F)(F)C(F)(F)C(F)(F)F`, the Potency entry in test [1], in test [2], in test [3], in [4], in test [5] and in [8] was “inactive” each time.
Regarding `CN(C)c1ccc(C(=O)c2ccc(N(C)C)cc2)cc1`, the Potency result is “inactive and 9.69 µM (active)” in [1]; 35.2 µM (active) and 10 µM (active) in [2]; 1.93 µM (active) in test [10]. The Potency entry in [4], in test [9] and in [5] was “inactive” throughout.
`Clc1nc(Cl)nc(Cl)n1`: the Potency entry in test [1], in test [3], in test [4], in [9], in test [10] and in [5] was “inactive” throughout.
On to `c1ccc(-c2cccc(-c3ccccc3)c2)cc1`, for which the Potency entry in [1], in test [3], in test [4], in test [5] and in [8] was “inactive” each time. Besides, the Potency in test [2] was 9.03 µM (active) and 7.96 µM (active).
Turning to `CCN(CC)N=O`, the Potency entry in test [1], in [2], in test [3], in [4], in test [5] and in test [6] was “inactive” each time. The Potency entry in test [7] and in [8] was “inactive” each time.
Turning to `NC(=S)Nc1ccccc1`, the Potency in test [1] is 22 µM (active) and inactive. Further, the Potency entry in [2], in test [3], in test [4], in test [5] and in test [8] was “inactive” throughout.
On to `NNC(=S)NN`, for which the Potency result in test [2], in test [3], in [4], in [7] and in test [8] was “inactive” in each case. Further, the Potency in [6] was 62.8 µM (active) and 61.1 µM (active).
